This is part of a sample that, as a whole, favours compounds with a hit. Of some 83,000 tested, about 20% had one in any assay.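 Negative percent growth values reflect cell death: -40 means 40% of the cells present at the start died, and -100 means all died.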 Unmarked numbers belong to inactive results. Calls of active or inactive are those of the source. Rule for the calls: active = growth percent below 10; inactive = the rest.

The first assay deals with MDA-MB-231 breast. The assay is described as follows: NCI-60 one-dose screen, 48 h (100 = growth as untreated, 0 = no growth, -100 = all killed). The settings on record: 10 µM unless noted.
Regarding `COc1ccc(-c2nnc(SCC(=O)Nc3ccc(C(=O)/C=C/c4cc(OC)c(OC)c(OC)c4)cc3)n2-c2ccccc2)cc1OC`, the growth was -44.6% [100 µM] (active).

On to `COc1ccc2cn3c4ccc(O)cc4[nH]c(=O)c3c2c1`, for which the growth is 23.2%.

Consider `COc1ccc(/C=N/c2cc(C(C)(C)C)nn2-c2ccccc2)cc1`, for which the growth was 99.7%.

With `CCCCCCCCCCC1OC(C)CC(C)O1` (stereo not given), the growth was 115%.

For `S=C(N/N=C/c1cc(Cl)cc(Cl)c1)NC12CC3CC(CC(C3)C1)C2`, the growth is 52.6%.

As for `CCOC1=C(Cl)C(=O)C(OCC)=C(Cl)C1=O`, the growth is 103%.

In the case of `COC(=O)/C=C1/CCCCC1(C)C(=O)OC` (stereo not given), the growth is 110%.

For `CCCCCCCCCCC(C[N+](C)(C)C/C=C/c1ccccc1)C(O)c1ccccc1` (stereo not given), the growth was -55.9% (active).

As for `C=CC1CN2CCC1CC2C(O)c1ccnc2ccc(OC)cc12` (stereo not given), the growth is 96.7%.

With `CC(=O)c1ccc2c(c1)c1ccccc1n2C`, the growth was 102%.

As to `CC(=O)Nc1nc(C)c(C(=O)NNS(=O)(=O)c2ccccc2)s1`, the growth was 107%.

As to `Cc1cc2cn3c4ccc(O)cc4nc(N)c3c2cc1C`, the growth was 27.3%.

As for `COc1cc(-c2nn(-c3ccc(NC(=O)Nc4ccc(Cl)c(Cl)c4)cc3)cc2-c2ccncc2)ccc1Cl`, the growth was 43.3%.

`CCOC(=O)c1sc(NS(=O)(=O)c2ccccc2)nc1C`: the growth was 107%.

As to `Clc1ccc(I)c2ccccc12`, the growth was 110%.

With `N#Cc1c2cccnc2c2nnc3cc(Cl)c(Cl)cc3n12`, the growth was 2.64% (active).

As for `COc1ccc(C(=O)NCCNc2nccc(-c3c(-c4ccc(F)cc4)nc4sccn34)n2)cc1`, the growth was 62.2%.

With `CC(O)CN(CC(C)O)N(CC(C)O)CC(C)O` (stereo not given), the growth was 105%.

Regarding `O=C(Nc1ccc(-n2cc(-c3ccncc3)c(-c3ccc(Cl)c(O)c3)n2)cc1)c1cc(C(F)(F)F)cc(C(F)(F)F)c1`, the growth is 46.3%.

In the case of `COc1cc(-c2nn(-c3ccc(NC(=O)c4cc(Cl)cc(Cl)c4)cc3)cc2-c2ccncc2)ccc1Cl`, the growth is 80.9%.

Consider `CCCCCCC(C)N(CC(C)(C)O)C(=O)c1ccc([N+](=O)[O-])cc1` (stereo not given), for which the growth was 106%.

Consider `COc1cc(-c2nn(-c3ccc(NC(=O)c4ccc(Cl)c(Cl)c4)cc3)cc2-c2ccncc2)ccc1Cl`, for which the growth is 54.9%.

For `COC(=O)[C@@H]1[C@H](O)[C@H](C)[C@H](O)[C@H](C)/C=C\C=C(C)C(=O)Nc2c(C)c(OC(C)=O)c3c(c2O)C(=O)C(C)=C2OCOC(=C23)C(C)=C[C@@](C)(O)[C@H](O)[C@@H](C)[C@H]1OC(C)=O`, the growth was 125%.

For the molecule `C/C(=C\c1ccc2ccccc2c1)[N+](=O)[O-]`, the growth is 50.8%.

Turning to `Cc1cc2cn3c4ccc(O)cc4[nH]c(=O)c3c2cc1C`, the growth was -11.1% (active).

For the molecule `COc1ccc(C(=O)N2N=C(c3ccc(Br)cc3)CC2c2cn(-c3ccccc3)nc2-c2ccccc2)cc1` (stereo not given), the growth was 61.3%.

Consider `O=CN/N=C/c1ccc(Cl)c([N+](=O)[O-])c1`, for which the growth was 43.9%.

As for `O=C1CCNC1`, the growth is 101%.

`O=c1[nH]c2cc(O)ccc2n2cc3c(F)cccc3c12`: the growth is 52.4%.

For `O=C(CCC(=O)N(CCO)CCO)N(CCO)CCO`, the growth was 109%.

As for `O=C(CCl)NC1c2ccccc2Oc2ccccc21`, the growth was 60.7%.

In the case of `CC(=O)N1CCN(CCNC(=O)n2cc(-c3ccncc3)c(-c3cc(O)cc(Cl)c3)n2)CC1`, the growth is 82.5%.

As for `CC(C)OCC1CO1` (stereo not given), the growth is 107%.

Consider `Oc1ccc(Br)cc1/C=N/NC(=S)NC12CC3CC(CC(C3)C1)C2`, for which the growth is -4.61% (active).

As to `CC(=O)N1CCN(CCNC(=O)n2cc(-c3ccncc3)c(-c3ccc(O)c(Cl)c3)n2)CC1`, the growth is 107%.

Turning to `CCOC(=O)/C(C#N)=C(/CC)OCC`, the growth was 107%.

For `O=C1Nc2c(c(=O)n(-c3ccccc3)c3ccccc23)C(c2ccc(Cl)cc2)N1` (stereo not given), the growth is 89.1%.

Turning to `N=C(c1ccccc1)N(Cc1ccccc1)Cc1ccccc1`, the growth is 79.6%.

Regarding `COc1cccc(NC(=O)NCCNc2nccc(-c3c(-c4ccc(F)cc4)nc4sccn34)n2)c1`, the growth is 79.4%.

Take `Cc1ccc(NC(=O)CCl)cc1Cl`: the growth was 89.4%.

Another assay concerns RXF 393 renal. Described as above. To be noted: 10 µM unless noted.
For `COc1ccc(-c2nnc(SCC(=O)Nc3ccc(C(=O)/C=C/c4cc(OC)c(OC)c(OC)c4)cc3)n2-c2ccccc2)cc1OC`, the growth is -24.7% [100 µM] (active).

With `COc1ccc2cn3c4ccc(O)cc4[nH]c(=O)c3c2c1`, the growth is 2.52% (active).

Turning to `COc1ccc(/C=N/c2cc(C(C)(C)C)nn2-c2ccccc2)cc1`, the growth was 126%.

For `CCCCCCCCCCC1OC(C)CC(C)O1` (stereo not given), the growth is 103%.

As to `S=C(N/N=C/c1cc(Cl)cc(Cl)c1)NC12CC3CC(CC(C3)C1)C2`, the growth was 67.2%.

Consider `CCOC1=C(Cl)C(=O)C(OCC)=C(Cl)C1=O`, for which the growth is 105%.

As to `COC(=O)/C=C1/CCCCC1(C)C(=O)OC` (stereo not given), the growth was 106%.

`CCCCCCCCCCC(C[N+](C)(C)C/C=C/c1ccccc1)C(O)c1ccccc1` (stereo not given): the growth is -54.3% (active).

For `C=CC1CN2CCC1CC2C(O)c1ccnc2ccc(OC)cc12` (stereo not given), the growth was 97%.

As to `CC(=O)c1ccc2c(c1)c1ccccc1n2C`, the growth is 94.7%.

Take `CC(=O)Nc1nc(C)c(C(=O)NNS(=O)(=O)c2ccccc2)s1`: the growth is 110%.

Take `Cc1cc2cn3c4ccc(O)cc4nc(N)c3c2cc1C`: the growth is 41.1%.

Take `COc1cc(-c2nn(-c3ccc(NC(=O)Nc4ccc(Cl)c(Cl)c4)cc3)cc2-c2ccncc2)ccc1Cl`: the growth is 22.6%.

Consider `CCOC(=O)c1sc(NS(=O)(=O)c2ccccc2)nc1C`, for which the growth is 114%.

In the case of `Clc1ccc(I)c2ccccc12`, the growth is 113%.

Take `N#Cc1c2cccnc2c2nnc3cc(Cl)c(Cl)cc3n12`: the growth is -3.12% (active).

Take `COc1ccc(C(=O)NCCNc2nccc(-c3c(-c4ccc(F)cc4)nc4sccn34)n2)cc1`: the growth is 72%.

`CC(O)CN(CC(C)O)N(CC(C)O)CC(C)O` (stereo not given): the growth is 105%.

With `O=C(Nc1ccc(-n2cc(-c3ccncc3)c(-c3ccc(Cl)c(O)c3)n2)cc1)c1cc(C(F)(F)F)cc(C(F)(F)F)c1`, the growth was -42.6% (active).

On to `COc1cc(-c2nn(-c3ccc(NC(=O)c4cc(Cl)cc(Cl)c4)cc3)cc2-c2ccncc2)ccc1Cl`, for which the growth was -17.1% (active).

For the molecule `CCCCCCC(C)N(CC(C)(C)O)C(=O)c1ccc([N+](=O)[O-])cc1` (stereo not given), the growth is 100%.

Regarding `COc1cc(-c2nn(-c3ccc(NC(=O)c4ccc(Cl)c(Cl)c4)cc3)cc2-c2ccncc2)ccc1Cl`, the growth was -55.1% (active).

Turning to `COC(=O)[C@@H]1[C@H](O)[C@H](C)[C@H](O)[C@H](C)/C=C\C=C(C)C(=O)Nc2c(C)c(OC(C)=O)c3c(c2O)C(=O)C(C)=C2OCOC(=C23)C(C)=C[C@@](C)(O)[C@H](O)[C@@H](C)[C@H]1OC(C)=O`, the growth is 106%.

For the molecule `C/C(=C\c1ccc2ccccc2c1)[N+](=O)[O-]`, the growth was -86.1% (active).

With `Cc1cc2cn3c4ccc(O)cc4[nH]c(=O)c3c2cc1C`, the growth is 38.1%.

For the molecule `COc1ccc(C(=O)N2N=C(c3ccc(Br)cc3)CC2c2cn(-c3ccccc3)nc2-c2ccccc2)cc1` (stereo not given), the growth was 82.4%.

As for `O=CN/N=C/c1ccc(Cl)c([N+](=O)[O-])c1`, the growth was 40.1%.

As to `O=C1CCNC1`, the growth is 105%.

`O=c1[nH]c2cc(O)ccc2n2cc3c(F)cccc3c12`: the growth was 4.74% (active).

As for `O=C(CCC(=O)N(CCO)CCO)N(CCO)CCO`, the growth was 113%.

With `O=C(CCl)NC1c2ccccc2Oc2ccccc21`, the growth is 80.1%.

In the case of `CC(=O)N1CCN(CCNC(=O)n2cc(-c3ccncc3)c(-c3cc(O)cc(Cl)c3)n2)CC1`, the growth was 65.2%.

For `CC(C)OCC1CO1` (stereo not given), the growth is 119%.

Consider `Oc1ccc(Br)cc1/C=N/NC(=S)NC12CC3CC(CC(C3)C1)C2`, for which the growth is -15.6% (active).

With `CC(=O)N1CCN(CCNC(=O)n2cc(-c3ccncc3)c(-c3ccc(O)c(Cl)c3)n2)CC1`, the growth is 120%.

Take `CCOC(=O)/C(C#N)=C(/CC)OCC`: the growth was 114%.

Turning to `O=C1Nc2c(c(=O)n(-c3ccccc3)c3ccccc23)C(c2ccc(Cl)cc2)N1` (stereo not given), the growth was 103%.

For `N=C(c1ccccc1)N(Cc1ccccc1)Cc1ccccc1`, the growth is 85%.

Take `COc1cccc(NC(=O)NCCNc2nccc(-c3c(-c4ccc(F)cc4)nc4sccn34)n2)c1`: the growth is 88.5%.

For the molecule `Cc1ccc(NC(=O)CCl)cc1Cl`, the growth was 102%.

The record behind these values is PubChem BioAssay (NCI).
